BAZ2B inh = blocks human BAZ2B; AlphaScreen BAZ2B-H3K14Ac peptide displacement; Potency, µM (top dose mostly 114 µM), inactives show top-dose activity change, negative = inhibition, most hits filed as inhibitors; 4.4% of 360,000 active; Q9UIF8; note: potency is the fitted concentration of half-maximal effect; % is set by controls: 0 for no effect and ±100 for the full control effect; nearly all actives have a fitted effect of over 60% in size
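AlphaScreen displacement: compounds (up to 110uM) incubated 30 min at room temperature with a preformed 50 nM BAZ2B/50 nM biotinylated H3K14Ac peptide complex in PBS pH 7.4 with Tween-20. Donor and acceptor beads at 10 ug/mL final added, 20 min light-protected before reading.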
G9a block = inhibitors of human histone lysine methyltransferase G9a; Q96KQ7; G9a H3K9 monomethylation, AlphaScreen, 2 h; Potency, µM (titrated, usually from 102 µM), inactives show top-dose activity, negative = inhibition, usual class: inhibitors; 8.8% of 350,000 active; AID 504332; note: potency is the fitted concentration of half-maximal effect; % is set by controls: 0 for no effect and ±100 for the full control effect; nearly all actives have a fitted effect of over 75% in size
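G9a (20 nM) was preincubated 15 min with compound, then reacted 2 h at room temperature with 500 nM biotin-H3K9 peptide and 20 µM SAM. Monomethyl-H3K9 detected by AlphaScreen using anti-H3K9me1 antibody.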
PI5P4Ka inh = inhibitors of human PI5P4K alpha; P48426; PI5P4Kalpha enzyme, ADP-Glo luminescence, 60 min; stronger effect = lower value; max response, %; 1.2% of 330,000 active; active = max response of -50% or lower; inconclusive = between -30% and -50%; inactive = -30% or higher; note: value at the top dose of about 77 µM; % is set by controls: 0 for no effect and ±100 for the full control effect
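Compounds were pin-transferred onto PI5P4Kalpha and substrate in HEPES pH 7.4 buffer with EGTA, CHAPS and 5% DMSO. ATP (5 microM final) started the reaction, which ran 60 minutes at room temperature before ADP-Glo detection.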
JMJD2A Tudor inh = inhibitors of human JMJD2A Tudor domain; AlphaScreen JMJD2A-Tudor / H3K4me3 peptide binding; 4.4% of 390,000 active; O75164; Potency, µM (series often up to 114 µM), for the others: at the top dose activity change, negative = inhibition, usual class: inhibitors; note: potency is the fitted concentration of half-maximal effect; % is set by controls: 0 for no effect and ±100 for the full control effect; nearly all actives have a fitted effect of over 50% in size
PLK1 PBD inh = inhibitors of human PLK1 polo-box domain binding; P53350; Plk1 PBD binding of FITC phosphopeptide, fluorescence polarization; Potency, µM, for inactives: max response, negative = inhibition, hits mostly inhibitors; 2.8% of 360,000 active; note: potency is the fitted concentration of half-maximal effect; series mostly up to about 57 µM; % is set by controls: 0 for no effect and ±100 for the full control effect; nearly all actives have a fitted effect of over 65% in size
HP1b chromo inh = HP1-beta chromodomain-methylated histone interaction inhibition | P83916 | AlphaScreen HP1-beta / biotin-H3K9me3 peptide binding | Potency, µM (top dose mostly 114 µM), inactives show at the top dose activity change, negative = inhibition, hits mostly inhibitors | 0.56% of 390,000 active | AID 540317; note: potency is the fitted concentration of half-maximal effect; nearly all actives have a fitted effect of over 70% in size
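Compound inhibition of the preformed complex between 50 nM HP1-beta and 50 nM biotinylated H3K9me3 peptide was read by AlphaScreen. Buffer was PBS pH 7.4 with 0.01% Tween-20. Incubations ran 30 min at room temperature, with 10 ug/mL donor/acceptor beads.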
* = called active by the depositor; ? = inconclusive; · = not tested or not shown; [ ] = dose if it differs, or a comment. Only some compounds are listed: those with a hit (about 12% of all), similar ones and a draw of the others. Unless noted, calls come from the whole dose curve; as a rule, active = well fitted curve in the direction sought with a large enough effect; inconclusive = small, poorly fitted or top-dose-only effect, or another doubt; inactive = no such curve, though single readings can be large; an effect the other way counts as inactive or inconclusive.

SMILES | BAZ2B inh | G9a block | PI5P4Ka inh | JMJD2A Tudor inh | PLK1 PBD inh | HP1b chromo inh
CC(=O)c1cccc(NC(=O)C(C)OC(=O)c2ccc(S(C)(=O)=O)c([N+](=O)[O-])c2)c1 (stereo unspecified) | · | · | · | -13% | · | 32%
O=C(O)c1cc(O)ccc1O | · | · | -2 | -14% | -5% | 88%
Clc1ccc(-c2nc3ccncc3[nH]2)cc1 | -6% | ? | -15 | -9% | 8.4µM* | 5%
O=C(O)C1C2C=CC(C2)C1C(=O)NCc1ccc(Cl)c(Cl)c1 (stereo unspecified) | 9% | 25%[59 µM] | 6 | 20% | -6% | 25%
C=C(C)c1cccc(C(C)(C)NC(=O)N2CCC(C(N)=O)CC2)c1 | 2% | 11% | 0 | -11% | -9% | 50%
C=CCN(CC=C)C(=O)CN1C(=O)NC(c2ccccc2)(c2ccccc2)C1=O | -15% | -18% | 2 | -5% | -1% | 18%
O=C(CSc1n[nH]c(-c2ccncc2)n1)Nc1ccccn1 | ? | ? | -5 | 56µM* | -14% | 19%
COc1ccccc1-n1cnc2cc(NS(=O)(=O)c3ccc(Br)cc3)ccc21 | -7% | -4% | -3 | -31% | 1% | 3%
Cc1ccccc1C(=O)NNC(=S)NC(=O)c1ccccc1 | 11% | 4µM* | -12 | -27% | -12% | -7%
CCNC(=O)C1CCN(S(=O)(=O)c2ccc(F)cc2)CC1 | 6% | -40% | -20 | 25µM* | 21µM* | -10%
O=C(c1ccccc1)c1ccc(NCCCn2ccnc2)c([N+](=O)[O-])c1 | 40µM* | -8%[2.33 µM] | -1 | 40µM* | -2% | ?
COc1ccc(NC(=O)c2c(NC(=O)c3ccncc3)sc3c2CCC(C(C)(C)C)C3)cc1 (stereo unspecified) | -14% | ? | · | -35% | · | 16%
Cc1nn(-c2cc(N3CCCCC3)ccc2N)c(=O)c2ccccc12 | -3% | 3.2µM* | · | -16% | -9% | 0%
CC(C)Cn1c(S(=O)(=O)O)nc2ccccc21 | -20% | · | -2 | -26% | -8% | 27%
O=C(CSc1ccc2ccccc2n1)NCc1ccc2c(c1)OCO2 | 1% | ? | -13 | ? | 24µM* | -3%
C1CN(CC23CC4CC(CC(C4)C2)C3)CCO1 | 4% | 7.9µM* | 8 | 0% | -11% | 31%
Cc1ccc(Cl)c2c1N[C@@H](c1ccc(C(=O)O)cc1)[C@H]1CC=C[C@@H]21 | ? | ? | · | ? | · | 5%
CCOC(=O)c1c(C)n(C)c2ccc(O)c(CN3CCN(C)CC3)c12 | · | ? | · | -21% | -5% | -4%
Cc1ccc(-c2nc(C=Nc3ccccc3)c(O)o2)cc1 | 15% | -8% | 3 | -14% | 7% | 22%
CCCN(C(=O)c1ccc([N+](=O)[O-])c(C)c1)c1c(N)n(Cc2ccccc2)c(=O)[nH]c1=O | -32% | ? | 6 | -13% | 0% | 23%
COC(=O)c1ccc2c(c1)N(C)S(=O)(=O)c1cnc(SCC(=O)C(C)(C)C)nc1-2 | -15% | 5µM* | 1 | -18% | -1% | 24%
COc1cc(C(=O)Nc2ccc(NC(=O)c3cccc(Cl)c3)nc2)cc(OC)c1OC | -11% | -3% | 3 | -21% | -5% | 3%
NC(=O)C1CCN(C(=O)c2cccc(S(=O)(=O)N3CCCC3)c2)CC1 | 2% | -22% | 1 | -3% | -8% | 39%
CC(=O)O[C@H]1C[C@@]2(C)[C@H](C[C@@H](O)[C@H]3[C@@]4(C)CC[C@@H](O)[C@@H](C)[C@H]4CC[C@@]32C)C1=C(CCC=C(C)C)C(=O)O | · | 4%[12.7 µM] | · | · | · | ·
COc1cc(C2C(C#N)=C(N)OC3=C2C(=O)CC(C)(C)C3)cc2c1OCO2 (stereo unspecified) | · | · | -59* | ? | -12% | 1%
SMILES | BAZ2B inh | G9a block | PI5P4Ka inh | JMJD2A Tudor inh | PLK1 PBD inh | HP1b chromo inh
CC(C)Cn1c(-c2csc3c2CCCC3)n[nH]c1=S | ? | 8.9µM* | -3 | 79µM* | -6% | 1%
COc1ccc(S(=O)(=O)N2CCOCC2)cc1NC(=O)CCNC(=O)c1ccc([N+](=O)[O-])cc1 | 9% | 3.5µM* | 2 | -15% | -12% | 23%
CCN(CC)C(=O)C1CCN(Cc2ccc(OCc3ccccc3)c(OC)c2)CC1 | 56µM* | 50µM* | -1 | 11µM* | -2% | ?
O=[N+]([O-])c1cc2oc3c(c2c(C=NCc2ccncc2)c1O)CCCC3 | 35µM* | ? | -81* | 56µM* | ? | ?
CCOC(=O)CN1CC23C=CC(O2)C(C(=O)NCc2ccc(F)cc2)C3C1=O (stereo unspecified) | -2% | 22µM* | 2 | 0% | -8% | 57%
O=C(NNC(=S)NC(=O)c1ccccc1Cl)c1cccc([N+](=O)[O-])c1 | 3% | 35µM* | -11 | -15% | -13% | -1%
Nc1ccc(N=Nc2ccccc2)cc1[N+](=O)[O-] | · | · | 9 | ? | -11% | ?
O=C(C=Cc1ccccc1O)c1ccccc1O | · | · | 4 | ? | ? | ?
Cc1ccn2cc(-c3ccc(O)c(O)c3)nc2c1 | 71µM* | 8.9µM* | -29 | 40µM* | -6% | ?
CCCOC(=O)C1[C@H]2C(=O)N(CCCOC)C[C@]23C=C[C@H]1O3 (stereo partly specified) | -1% | 12%[59 µM] | · | -31% | -6% | -4%
COc1ccccc1-c1cnc(C(O)c2ccc(C(C)(C)C)cc2)[nH]1 (stereo unspecified) | · | · | 0 | · | -15% | ·
CCOCCCn1c(=N)c(C(=O)NCc2cccnc2)cc2c(=O)n3cc(C)ccc3nc21 | -2% | -2%[59 µM] | · | -5% | · | 29%
Cn1c(SCc2cccc(Br)c2)nc2c1c(=O)[nH]c(=O)n2C | 0% | 12% | 1 | -13% | 2% | 39%
C=CCSC1=C(C#N)C(c2ccccc2OCC)C(C#N)C(=O)N1 (stereo unspecified) | -12% | 45µM* | · | -31% | 27µM* | -13%
O=C(CSC1=NS(=O)(=O)c2cc(Cl)ccc2N1)NCc1ccccc1 | 6% | -9% | 5 | -4% | 1% | 23%
COc1ccc(CNC(=O)CSc2nc3ccc(OC)cc3[nH]2)cc1 | 1% | -4%[59 µM] | 2 | -6% | -2% | 27%
Cc1sc(-n2cccc2)c(C(C)NC(=O)Nc2ccccc2Cl)c1C (stereo unspecified) | -18% | 3%[59 µM] | · | ? | · | 33%
CCOc1ncccc1C(=O)Nc1cc(S(=O)(=O)N2CCCCC2)ccc1OC | 13% | 10µM* | 3 | -18% | -12% | 21%[57 µM]
